{"source": "PubChem BioAssay (NCI)", "note": "The panel holds about 83,000 compounds, 20% with a hit somewhere; the sample as a whole holds those more often.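 Results are percent growth after 48 hours of single-concentration exposure. 100 means growth as in untreated cells, lower positive values show inhibition; negative values down to -100 show cell death.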 The source made the active and inactive calls. Rule for the calls: active = growth percent below 10; inactive = the rest.", "data": [{"test_system": "HL-60(TB) leukemia", "assay": "NCI-60 one-dose screen, 48 h (100 = growth as untreated, 0 = no growth, -100 = all killed)", "settings": "10 µM unless noted", "values": [{"smiles": "CCc1ccc(OC(=O)CCl)cc1", "growth": "102% (inactive)"}, {"smiles": "COc1cc2nc(-c3ccc(Cl)cc3)cc(OCCCN3CCCC3)c2cc1OC", "growth": "32.4% (inactive)"}, {"smiles": "COc1ccccc1N(C(C)=O)C1=C(Cl)C(=O)c2ccccc2C1=O", "growth": "-27.5% (active)"}, {"smiles": "CCOC(=O)CNN", "growth": "113% (inactive)"}, {"smiles": "Cc1n(Cc2ccc3ccccc3c2)c2ccccc2[n+]1Cc1ccc2ccccc2c1", "growth": "-60.3% (active)"}, {"smiles": "COc1ccc2c(c1OC)OCC(CN(C)C)C2=O", "note": "(stereo not given)", "growth": "40.1% (inactive)"}, {"smiles": "COc1cc(-c2nn(-c3ccc(NC(=O)c4ccc(Cl)c(Cl)c4)cc3)cc2-c2ccncc2)ccc1Cl", "growth": "33.8% (inactive)"}, {"smiles": "CC(=O)c1nn(-c2ccccc2)/c(=N/N=Cc2cn(-c3ccccc3)nc2-c2cc3ccccc3oc2=O)s1", "growth": "102% (inactive)"}, {"smiles": "COc1cc(OCc2cccc(-c3ccc4c(c3)OCCO4)c2C)cc(OC)c1C=O", "growth": "64% (inactive)"}, {"smiles": "COc1cc(/C=C/c2cc(/C=C/c3ccc(O)c(OC)c3)n(C(=O)Nc3ccc(F)cc3)n2)ccc1O", "growth": "-21.4% (active)"}, {"smiles": "CC1=C2C(=C[C@@](C)(CO)[C@@H]2OC(=O)N(C)CCN(C)C(=O)OC(C)(C)C)C(=O)[C@](C)(O)C12CC2", "growth": "46.1% (inactive)"}, {"smiles": "COc1cc(/C=C2\\COc3ccc(O)c(O)c3C2=O)cc(OC)c1", "growth": "-29.8% (active)"}, {"smiles": "Cn1cc(-c2ccc3nc(-c4ccc(CC(=O)Nc5cc(C(C)(C)C)no5)cc4)cnc3c2)cn1", "growth": "18.5% [30 µM] (inactive)"}, {"smiles": "COC(=O)CNC(=O)[C@]12CCC(C)(C)C[C@H]1C1=CC[C@@H]3[C@@]4(C)Cc5c([nH]c6ccccc56)C(C)(C)[C@@H]4CC[C@@]3(C)[C@]1(C)CC2", "growth": "76.9% (inactive)"}, {"smiles": "CC(=O)OC/C(C)=C\\CC(C)COC(C)=O", "note": "(stereo not given)", "growth": "101% (inactive)"}, {"smiles": "C=CC(=O)Nc1cccc(Nc2nc(Nc3ccc(N4CCN(C(C)=O)CC4)cc3OC)ncc2C(F)(F)F)c1", "growth": "-25.2% (active)"}, {"smiles": "COc1cc(-c2cc(/C=C/C(=O)c3ccc(N)cc3)[nH]n2)cc(OC)c1OC", "growth": "13.2% (inactive)"}, {"smiles": "Cc1ccc(C)c(-n2c(-c3ccc(Br)cc3)csc2=NC(=O)c2ccccc2F)c1", "growth": "-21.6% (active)"}, {"smiles": "CNC(=O)c1nn(C)c2c1C(C)(C)Cc1cnc(Nc3ccc(N4CCN(C)CC4)cc3)nc1-2", "growth": "-27% (active)"}, {"smiles": "Cc1cc(N2CCN(C)CC2)nc(N(CCNc2ccnc3cc(Cl)ccc23)Cc2ccco2)n1", "growth": "8.29% (active)"}, {"smiles": "O=C(/C=C\\c1ccc2ccccc2n1)c1cc(Cl)ccc1O", "growth": "89.8% (inactive)"}, {"smiles": "NC(CSC(c1ccccc1)(c1ccccc1)c1cccc2ccccc12)C(=O)O", "note": "(stereo not given)", "growth": "88.5% (inactive)"}, {"smiles": "CC(C)=CCCC(C)C1=C(O)C(=O)C(C)=CC1=O", "note": "(stereo not given)", "growth": "-47.1% (active)"}, {"smiles": "O=C(Nc1ccc(-n2ccc3c(NC(=O)c4ccccc4)ncnc32)cc1)Nc1ccc(Cl)c(C(F)(F)F)c1", "growth": "15.3% (inactive)"}, {"smiles": "CCC1(CC)C(OC)NC(Br)=C(C#N)C1(C#N)C(N)=O", "note": "(stereo not given)", "growth": "93.1% (inactive)"}]}]}
